Our source for the morphology score values is the supplement of paper PMC13380429.

In the assay the test system is Vero E6 infected with SARS-CoV-2. Put plainly: morphology score (similarity to uninfected cells); higher = more like uninfected cells. Conditions: 24 h.
Take `C=C(NC(=O)C(=C)NC(=O)c1csc(C2=N[C@@H]3c4csc(n4)[C@H]4NC(=O)c5csc(n5)[C@H]([C@](C)(O)[C@@H](C)O)NC(=O)[C@H]5CSC(=N5)/C(=C/C)NC(=O)[C@H]([C@@H](C)O)NC(=O)c5csc(n5)[C@]3(CC2)NC(=O)[C@H](C)NC(=O)C(=C)NC(=O)[C@H](C)NC(=O)[C@H]([C@@H](C)CC)N[C@@H]2C=Cc3c([C@H](C)O)cc(nc3[C@H]2O)C(=O)O[C@@H]4C)n1)C(N)=O` [thiostrepton] (10 µM): the morphology score turned out to be 0.148.
Next, `COc1ccc(NS(=O)(=O)c2sc3ccc(Cl)cc3c2C)cc1N1CCNCC1` (10 µM): 0.192; `NS(=O)(=O)NCc1csc2ccccc12` (10 µM): 0.212.
As for `C=Cc1cc(O)cc2nc(-c3ccc(O)c(F)c3)oc12` [prinaberel] (10 µM), the figure is 0.143.
As for `Nc1ccn([C@@H]2O[C@H](CO)[C@@H](O)C2(F)F)c(=O)n1` [gemcitabine] (0.833333 µM), the figure is -0.00574; as for `CCOc1ccc2ccccc2c1C(=O)N[C@@H]1C(=O)N2[C@@H]1SC(C)(C)[C@@H]2C(=O)O` [nafcillin] (10 µM), -0.164; as for `N[C@H](Cc1cc(I)c(Oc2ccc(O)c(I)c2)c(I)c1)C(=O)O` [liothyronine-(isomer)] (10 µM), 0.127.
The compound `Cc1coc2c1C(=O)C(=O)c1c-2ccc2c1CCCC2(C)C` [tanshinone-IIA] (10 µM) gave a morphology score of 0.159.
Next, `CCC(C)C(C(=O)OCC[N+](C)(CC)CC)c1ccccc1` (centres undefined) [valethamate] (10 µM): 0.0952.
